These results are taken from PubChem BioAssay (NCI).

The subject of this test is HL-60(TB) leukemia. In words: NCI-60 one-dose screen, 48 h (100 = growth as untreated, 0 = no growth, -100 = all killed). The conditions noted are these: 10 µM unless noted.

Compounds without any hit were thinned out: in the full panel of roughly 83,000, 20% have a hit.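 Compound tested at a single concentration for 48 hours in 96-well plates; a percent growth value below 10 was scored as active.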 Unmarked numbers belong to inactive results. Active and inactive are the calls of the source.

Turning to `COc1ccc(Br)c2ccccc12`, the growth was 88.4%.

For `COc1ccc2occ(C3=C(c4c[nH]c5ccccc45)C(=O)NC3=O)c2c1`, the growth was 20.8%.

As for `Cc1nc2sc(C(=O)Nc3ccccc3)c(N)c2cc1C(=O)c1ccc(C(F)(F)F)cc1`, the growth is 99.3%.

Consider `O=C(CN1CCN(c2cc3c(cc2F)c(=O)c(C(=O)O)cn3C2CC2)CC1)N/N=C/c1ccco1`, for which the growth was 103%.

Turning to `CC(=O)N[C@H](C(=O)N[C@@H](CCCNC(=N)N)C(=O)N[C@@H](CCCCN)C(=O)N[C@@H](CCCNC(=N)N)C(=O)N[C@]1(C)CCCCCC/C=C\CCC[C@@](C)(C(=O)N[C@@H](CCCNC(=N)N)C(=O)N[C@@H](CCC(=O)O)C(=O)N[C@@H](CC(C)C)C(=O)N[C@H](C(=O)N[C@@H](CCC(=O)O)C(N)=O)C(C)C)NC(=O)[C@H](CCC(N)=O)NC(=O)[C@H](CC(C)C)NC(=O)[C@H](CC(C)C)NC(=O)[C@H](CCCNC(=N)N)NC(=O)[C@H](CCCNC(=N)N)NC(=O)[C@H](CC(C)C)NC1=O)C(C)C`, the growth was 15.9%.

With `COc1cc(/C=C/c2cc(/C=C/c3ccc(O)c(OC)c3)n(C(=O)Nc3ccc(Cl)cc3)n2)ccc1O`, the growth was -20.9% (active).

Regarding `Fc1ccccc1Nc1ccc2nnc(-c3ccncc3)n2n1`, the growth is 92.6%.

Take `COc1cc2ncnc(Oc3ccc(NC(=O)Nc4ccc(CN5CCOCC5)c(C(F)(F)F)c4)c4ccccc34)c2cc1OC`: the growth is -23% (active).

In the case of `COc1c(Cl)c2c(c(OC)c1OC)-c1ccc(SC)c(=O)cc1[C@@H](NC(=O)OCC(F)(F)F)CC2`, the growth is -35.4% (active).

In the case of `Cc1ccc(S(=O)(=O)c2c(COC(=O)c3cccc(C)c3)c(-c3ccccc3)nn2C)cc1`, the growth is 30.2%.

Consider `COC(c1ccccc1)(c1ccccc1)c1ccccc1`, for which the growth was 111%.

In the case of `COc1cc(C2=NN(c3ccccc3)C(c3cccc(Nc4ccnc5cc(C(F)(F)F)ccc45)c3)C2)cc(OC)c1OC` (centres undefined), the growth was 94.8%.

Take `CC1(C)OC2OC3C(CN)OC(c4ccccc4)OC3C2O1` (centres undefined): the growth was 49.3%.

Consider `Cc1ccc2nc(-c3ccc(C(=O)NNC(=S)Nc4ccccc4)cc3)[nH]c2c1`, for which the growth was 98%.

As for `CN1c2ccccc2[C@]2(Cc3ccccc3)Cc3ccccc3N[C@H]12`, the growth was 94.7%.

On to `CN(C)c1ccc(/C=C\N=Nc2ccc(Br)cc2)cc1`, for which the growth was 16.6%.

As for `C[n+]1ccccc1C[n+]1ccccc1`, the growth was 90.9%.

`CN(C)CCCN(CCC1CCCCC1)CCC1CCCCC1`: the growth is 30.1%.

On to `C[C@@H](Nc1cc(F)cc(F)c1)c1cc(C(=O)N(C)C)cc2c(=O)cc(N3CCOCC3)oc12`, for which the growth was 40.9%.

Take `CN(C)Cc1ccc(NC(=O)c2cncc(C#Cc3cnc(N)c4ncccc34)c2)cc1C(F)(F)F`: the growth was 31.1%.

As for `Cc1sc2ncnc(Sc3nc4ccccc4[nH]3)c2c1C`, the growth was -54.7% (active).

Regarding `O=c1oc2cc(OS(=O)(=O)C3CC3)ccc2c2c1CCCCCC2`, the growth is 80.1%.

On to `NC(=O)c1cc(I)ccc1NC(=O)COc1ccccc1`, for which the growth was -20.5% (active).

For `O=C1ON=[N+](c2ccc(Cc3ccc([N+]4=NOC(=O)C4CN4CCOCC4)cc3)cc2)C1CN1CCOCC1` (centres undefined), the growth was 86.4%.

For `N#Cc1ccc(NC2c3ccccc3CC2O)cc1` (centres undefined), the growth was 78.7%.

For the compound `O=C(NCCCN1CCC(N2CCCCC2)CC1)C1=Cc2cc(Br)ccc2OC1`, the growth is 36.3%.

Take `O=C(N/N=C\c1ccc(Cl)cc1Cl)c1ccncc1`: the growth was 87.6%.

Take `Nc1ncnc2c1CN(Cc1ccccc1)CC2`: the growth was 105%.

Regarding `O=C1Nc2ccccc2C12CC(c1ccccc1)=NN2` (centres undefined), the growth was -8.55% (active).

Turning to `COc1cccc(-c2nn(-c3ccccc3)cc2-c2ccnc(NCCNS(=O)(=O)c3ccc(Cl)cc3)c2)c1`, the growth was 7.06% (active).

Take `[O-]c1c[n+](-c2ccc(Cl)cc2)no1`: the growth is 89.4%.

As for `O=C1c2ccc3c4c(ccc(c24)C(=O)N1CCCNCc1ccccc1)C(=O)N(CCCNCc1ccccc1)C3=O`, the growth is -71.3% (active).

As to `COC(=O)[C@]12CC[C@@H](C)[C@H](C)[C@@H]1C1=CC[C@@H]3[C@@]4(C)C(C=O)=C[C@@](C)(COC(C)=O)[C@@H]4C(=O)C[C@@]3(C)[C@]1(C)CC2`, the growth was 29.8%.

With `COCCn1cc(-c2csc(-c3c[nH]c4ccccc34)n2)c2cccnc21`, the growth is 14.1%.
